Consider 22 compounds from the supplement of paper PMC7156485.

Where “and” joins values, the source holds several entries; their conditions need not be identical. Equal entries are not always repeated. ± gives the standard deviation of the averaged measurements.

Settings in all cases: concentration: 10 µM; 24 h
Assay [1] concerns HCC1569. The assay can be described thus: cell number relative to DMSO (% of DMSO); higher = more cells (less growth inhibition / toxicity). The gist of the method: (§1)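 Using 384-well plates with 800 cells per well in RPMI plus 10% FBS, HCC1569 and TDF cells were exposed to compounds at 10 µM, in triplicate, for 24 h at 37 °C. Imaging of six fields per well at ×10 followed H1.0 and DAPI staining. The reported quantity, H1.0 nuclear intensity or cell number, is a median of replicates given as percent of the plate control, and HCC1569 values were smoothed for positional effects.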

The subject of assay [2] is TDF. The assay is described as above. The gist of the method:
as §1

For assay [3], the system named is TDF. The assay can be described thus: H1.0 immunofluorescence intensity relative to DMSO (% of DMSO); higher = stronger H1.0 induction, active = 120 or more. The gist of the method: as §1
Assay [4] has as its system HCC1569. The assay can be described thus: H1.0 immunofluorescence intensity relative to DMSO (% of DMSO); higher = stronger H1.0 induction, active = 140 or more. Summed up:
as §1
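For H1.0 immunofluorescence intensity relative to DMSO in this document: TDF is a line of transformed human dermal fibroblasts of mesenchymal origin.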
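For cell number relative to DMSO in this document: TDF denotes transformed human dermal fibroblasts of mesenchymal origin.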

As to `Cn1cc(C=C2C(=O)Nc3cccnc32)c2ccccc21`, the cell number in assay [1] is 89.7 and 101; in assay [2] it was 104 and 96. In addition, the H1.0 immunofluorescence intensity was 96 (inactive) and 95.3 (inactive) in assay [3]; 161 (active) and 98.5 (inactive) in assay [4].

`C[N+](C)(C)CCC(=O)c1cccc2ccccc12.[I-]` [2-(alpha-Naphthoyl)ethyltrimethylammonium iodide]: the values for the cell number in assay [1] and in assay [2] were 92.7 and 81.5, respectively. In addition, the H1.0 immunofluorescence intensity in assay [3] is 101 (inactive); in assay [4], 91.6 (inactive).

In the case of `CCCCn1c(=O)c2c(ncn2CC(C)=O)n(CCCC)c1=O` [Denbufylline], the figures for the cell number in assay [1] and in assay [2] were 103 and 112, respectively. The H1.0 immunofluorescence intensity in assay [3] is 87.3 (inactive); in assay [4] it was 106 (inactive).

`NC(=O)c1ccccc1` [Benzamide]: the cell number in assay [1] turned out to be 98.5; in assay [2], 87.1. For the same compound, the H1.0 immunofluorescence intensity is 99.2 (inactive) in assay [3] and 107 (inactive) in assay [4].

Turning to `CN1CCN2c3ccccc3Cc3ccccc3C2C1.Cl` (stereo not drawn) [Mianserin.HCl], the cell number worked out at 107 in assay [1] and 112 in assay [2]. The H1.0 immunofluorescence intensity in assay [3] is 101 (inactive); in assay [4], 96.2 (inactive).

For `CCN(CC)CC#CCOC(=O)C(O)(c1ccccc1)C1CCCCC1.Cl` (stereo not drawn) [Oxybutynin Chloride], the cell number in assay [1] and in assay [2] was 101 in each case. Also, the H1.0 immunofluorescence intensity in assay [3] is 94.5 (inactive); in assay [4] it was 97.4 (inactive).

As to `C#CC1(O)CCC2C3CCC4=Cc5oncc5CC4(C)C3CCC21C` (stereo not drawn) [Danazol], the cell number is 97.02 ± 0.7 in assay [1] and 98.36 ± 0.75 in assay [2]. The H1.0 immunofluorescence intensity was 95.4 (inactive) in assay [3] and 100 (inactive) in assay [4].

For the compound `CC(C)(C)c1ccc(C(O)CCCN2CCC(C(O)(c3ccccc3)c3ccccc3)CC2)cc1` (stereo not drawn) [Terfenadine], the cell number in assay [1] was 92.7 ± 3.6; in assay [2] it was 97.9 ± 12. Further, the H1.0 immunofluorescence intensity in assay [3] was 107 (inactive); in assay [4], 126 (inactive).

Consider `C[C@H](c1ccc(F)cc1CCCC(=O)O)N(c1cc(F)ccc1F)S(=O)(=O)c1ccc(Cl)cc1`, for which the cell number in assay [1] is 99.7; in assay [2], 90.2. In addition, the H1.0 immunofluorescence intensity in assay [3] is 94.6 (inactive); in assay [4], 111 (inactive).

`Cc1cc(C(C)Nc2ccccc2)c2nc(N3CCOCC3)cc(=O)n2c1` (stereo not drawn): the values for the cell number in assay [1] and in assay [2] were 80.7 and 109, respectively. Besides, the H1.0 immunofluorescence intensity in assay [3] is 92.5 (inactive); in assay [4], 136 (inactive).

Turning to `CCCCCCC=CCCCCCCCCC(=O)O` [10(E)-Heptadecenoic acid], the cell number in assay [1] worked out at 97.6; in assay [2], 95.4. The figures for the H1.0 immunofluorescence intensity in assay [3] and in assay [4] were 98.4 (inactive) and 98.8 (inactive), respectively.

`CCN(CC)CC(=O)Nc1c(C)cccc1C.Cl` [Lidocaine hydrochloride]: the cell number stood at 97.3 in assay [1] and 101 in assay [2]. Moreover, the H1.0 immunofluorescence intensity is 89 (inactive) in assay [3] and 94.4 (inactive) in assay [4].

Turning to `CSc1nc(N)c2ncn(C3OC(COP(=O)([O-])OP(=O)([O-])[O-])C(O)C3O)c2n1.[Na+].[Na+].[Na+]` (stereo not drawn) [2-Methylthioadenosine diphosphate trisodium], the cell number was 99.9 in assay [1] and 92.9 in assay [2]. Moreover, the H1.0 immunofluorescence intensity in assay [3] was 99.2 (inactive); in assay [4] it was 89.7 (inactive).

Consider `CCCCCC=CC=C1C(=O)C=CC1CC=CCCCC(=O)O` (stereo not drawn) [15d-Prostaglandin J2], for which the values for the cell number in assay [1] and in assay [2] were 98.9 and 102, respectively. Moreover, the H1.0 immunofluorescence intensity was 97.5 (inactive) in assay [3] and 104 (inactive) in assay [4].

In the case of `COc1cc(OC)c(C=C2C(=O)Nc3ccccc32)c(OC)c1`, the cell number in assay [1] is 63.1; in assay [2] it was 11.2. Moreover, the H1.0 immunofluorescence intensity is 145 (active) in assay [3] and 184 (active) in assay [4].

For `O=S(=O)(NCCNCC=Cc1ccc(Br)cc1)c1cccc2cnccc12`, the cell number is 92.1 and 91.5 in assay [1]; 98.1 and 96.7 in assay [2]. For the same compound, the H1.0 immunofluorescence intensity in assay [3] is 93.6 (inactive) and 99.1 (inactive); in assay [4], 84.2 (inactive) and 136 (inactive).

As to `C=CC1(C)CCC2C(=CCC3C(C)(C(=O)O)CCCC23C)C1` (stereo not drawn) [(4alpha,13alpha)-pimara-7,15-dien-18-oic acid], the cell number in assay [1] was 102; in assay [2], 101. Moreover, the H1.0 immunofluorescence intensity in assay [3] was 99 (inactive); in assay [4] it was 86.6 (inactive).

As to `CN(C)CCC=C1c2ccccc2COc2ccccc21.Cl` [Doxepin hydrochloride], the cell number was found to be 100 in assay [1] and 95.2 in assay [2]. Also, the H1.0 immunofluorescence intensity in assay [3] is 93.1 (inactive); in assay [4], 97.5 (inactive).

Take `CCOC(=O)[C@@H](N)CCC(=O)N[C@@H](CSCc1ccccc1)C(=O)N[C@@H](C(=O)OCC)c1ccccc1`: the figures for the cell number in assay [1] and in assay [2] were 97.6 and 100, respectively. In addition, the figures for the H1.0 immunofluorescence intensity in assay [3] and in assay [4] were 92.9 (inactive) and 109 (inactive), respectively.

On to `O=C(Nc1ccccc1C(=O)Nc1ccc(CCO)cc1)c1ccc([N+](=O)[O-])cc1` [N-(4-(2-hydroxyethyl)phenyl)-2-(4-nitrobenzamido)benzamide], for which the results for the cell number in assay [1] and in assay [2] were 82.4 and 90.9, respectively. The H1.0 immunofluorescence intensity in assay [3] is 101 (inactive); in assay [4] it was 144 (active).

For the compound `Clc1ccc(CCC(Cn2ccnc2)Sc2c(Cl)cccc2Cl)cc1.O=[N+]([O-])O` (stereo not drawn) [Butoconazole nitrate], the cell number in assay [1] came to 98.1; in assay [2], 99.7. The H1.0 immunofluorescence intensity in assay [3] was 93 (inactive); in assay [4] it was 115 (inactive).

Consider `C=C1C(=O)C23C(O)C1CCC2C12COC3(O)C(O)C1C(C)(C)CCC2O` (stereo not drawn) [Oridonin], for which the results for the cell number in assay [1] and in assay [2] were 80.4 and 110, respectively. The H1.0 immunofluorescence intensity is 93 (inactive) in assay [3] and 111 (inactive) in assay [4].
